This is an account of results in PMC5540273 (PLoS ONE, 2017).

Several values for one entry are separate records, joined by “and”; a condition that tells them apart may be missing. Equal entries are not always repeated. Where two headings read alike, the source gives them in different places.

For experiment [1], the system named is T1, PFTK1.
T1 construct: gene CDK14
Particulars: concentration: 1 μM, replicates: in singlicate, n = 1.

In experiment [2] the test system is PHKG1. Particulars: concentration: 1 μM, replicates: in singlicate, n = 1.
Experiment [3] relates to PHKG2. Particulars: concentration: 1 μM, replicates: in singlicate, n = 1.
The subject of experiment [4] is PIK3C2B. Particulars: concentration: 1 μM, replicates: in singlicate; n = 1.
For experiment [5], the system named is PIK3C2G. Particulars: concentration: 1 μM, replicates: in singlicate, n = 1.
In experiment [6] the test system is PIK3CA. Particulars: concentration: 1 μM, replicates: in singlicate, n = 1.
The test system of experiment [7] is PIK3CB. The note with it: concentration: 1 μM, replicates: in singlicate, n = 1.
The test system of experiment [8] is PIK3CD. The note with it: concentration: 1 μM, replicates: in singlicate; n = 1.
Experiment [9] deals with PIK3CG. The note with it: concentration: 1 μM, replicates: in singlicate, n = 1.
Experiment [10] has as its system T2, PIK4CB.
T2 construct: gene PI4KB
The note with it: concentration: 1 μM, replicates: in singlicate, n = 1.

For experiment [11], the system named is PIKFYVE. The note with it: concentration: 1 μM, replicates: in singlicate; n = 1.
Experiment [12] relates to PIM1. The note with it: concentration: 1 μM, replicates: in singlicate, n = 1.
The subject of experiment [13] is PIM2. The note with it: concentration: 1 μM, replicates: in singlicate; n = 1.
The subject of experiment [14] is PIM3. Particulars: concentration: 1 μM, replicates: in singlicate, n = 1.
In experiment [15] the test system is PIP5K1A. Particulars: concentration: 1 μM, replicates: in singlicate, n = 1.
In experiment [16] the test system is PIP5K1C. The note with it: concentration: 1 μM, replicates: in singlicate, n = 1.
Experiment [17] deals with PIP5K2B. Particulars: concentration: 1 μM, replicates: in singlicate, n = 1.
In experiment [18] the test system is T3, PIP5K2C.
T3 construct: gene PIP4K2C
The note with it: concentration: 1 μM, replicates: in singlicate, n = 1.

For experiment [19], the system named is T4, PKAC-alpha.
T4 construct: gene PRKACA
Particulars: concentration: 1 μM, replicates: in singlicate, n = 1.

In experiment [20] the test system is T5, PKAC-beta.
T5 construct: gene PRKACB
Particulars: concentration: 1 μM, replicates: in singlicate, n = 1.
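Further: KINOMEscan kinase panel screen.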

Turning to `NCC(NC(=O)c1cc(-c2cn[nH]c2)c(-c2ccnc3[nH]ccc23)s1)c1ccccc1.O=C(O)C(F)(F)F.O=C(O)C(F)(F)F` (centres unmarked) [GSK1325775], the “%Inh” value in experiment [1] amounted to 21%; in experiment [2], 18%; in experiment [3] it was 26%; in experiment [4], 0%; in [5], 0%; in [6] it was 0%. For the same compound, the “%Inh” value is on record as 0% in [7]; 24% in experiment [8]; 3% in experiment [9]; 26% in experiment [10]; 0% in experiment [11]; 39% in experiment [12]. The “%Inh” value in [13] is listed as 16%; in experiment [14], 41%; in experiment [15], 50%; in [16] it was 80%; in [17], 71%; in experiment [18], 49%. Further, the “%Inh” value in experiment [19] amounted to 98.7%; in [20] it was 98%.
For `NCCNS(=O)(=O)c1ccc(-c2ccnc3[nH]ccc23)cc1` [GSK977617], the “%Inh” value was 16% and 27% in experiment [1] (1 µM); 45% and 25% in experiment [2] (1 µM); 75% and 60% in [3] (1 µM); 0% in experiment [4]; 32% and 12% in experiment [5] (1 µM); 0% and 3% in [6] (1 µM). The “%Inh” value in experiment [7] (1 µM) is 43% and 15%; in experiment [8], 0%; in experiment [9] (1 µM), 80% and 68%; in [10] (1 µM), 64% and 26%; in [11], 0%; in experiment [12] (1 µM), 56% and 35%. Further, the “%Inh” value in [13] was 0%; in [14] (1 µM), 40% and 0%; in [15] (1 µM), 61% and 30%; in [16] (1 µM) it was 83% and 62%; in experiment [17] (1 µM), 76% and 35%; in experiment [18] (1 µM), 17% and 13%. The “%Inh” value was 99.3% and 98.8% in experiment [19] (1 µM); 99.2% and 98.3% in [20] (1 µM).
On to `CN1c2ccc(CNc3ccc(F)cc3)cc2-c2c(cnn2C)S1(=O)=O`, for which the “%Inh” value in experiment [1] was found to be 0%; in experiment [2], 0%; in [3], 0%; in [4], 19%; in experiment [5], 41%; in experiment [6], 0%. Besides, the “%Inh” value was found to be 0% in experiment [7]; 0% in experiment [8]; 0% in experiment [9]; 0% in [10]; 17% in [11]; 0% in experiment [12]. Also, the “%Inh” value in experiment [13] turned out to be 14%; in [14] it was 5%; in experiment [15] it was 5%; in experiment [16], 23%; in experiment [17], 0%; in [18] it was 24%. The “%Inh” value turned out to be 5% in experiment [19] and 0% in experiment [20].
For the compound `Cc1c(Cn2c(C)nn3c(=O)cc(N4CCOC(C)C4)nc23)cccc1C(F)(F)F` (centres unmarked) [GSK2344444], the “%Inh” value in experiment [1] amounted to 48%; in [2], 0%; in experiment [3], 0%; in experiment [4], 31%; in experiment [5], 24%; in experiment [6], 5%. Further, the “%Inh” value amounted to 97.4% in experiment [7]; 92.7% in [8]; 64% in experiment [9]; 0% in [10]; 46% in experiment [11]; 11% in experiment [12]. Further, the “%Inh” value in experiment [13], in experiment [14], in experiment [15], in experiment [16], in experiment [17] and in experiment [18] was 0% in each case. The “%Inh” value is on record as 4% in [19] and 17% in experiment [20].
As for `CCn1cnc2c(N)ncnc21` [GW345098], the “%Inh” value in [1] is 2%; in [2] it was 4%; in experiment [3], 13%; in [4], 27%; in experiment [5] it was 31%; in [6], 29%. In addition, the “%Inh” value in experiment [7] came to 0%; in experiment [8], 0%; in [9] it was 21%; in [10], 1%; in experiment [11], 0%; in experiment [12], 0%. Also, the “%Inh” value in experiment [13], in experiment [14], in experiment [15], in experiment [16], in experiment [17] and in experiment [18] was 0% each time. Besides, the “%Inh” value in experiment [19] was 8%; in [20], 14%.
In the case of `c1ccc(-c2n[nH]cc2-c2ccnc3ccccc23)nc1` [GW271431], the “%Inh” value in experiment [1] turned out to be 25%; in experiment [2] it was 0%; in [3] it was 0%; in [4] it was 0%; in [5], 0%; in experiment [6], 0%. Moreover, the “%Inh” value was 0% in [7]; 5% in experiment [8]; 0% in experiment [9]; 0% in [10]; 0% in experiment [11]; 8% in experiment [12]. Further, the “%Inh” value is listed as 0% in [13]; 3% in [14]; 0% in [15]; 0% in experiment [16]; 15% in [17]; 4% in experiment [18]. Further, the results for the “%Inh” value in [19] and in [20] were 9% and 14%, respectively.
On to `COc1ccc(Nc2nccc(N3CCC(NC(=O)Nc4cccc(C(C)=O)c4)C3)n2)cc1` (centres unmarked) [GSK1379731], for which the “%Inh” value in experiment [1] amounted to 3%; in [2], 0%; in [3], 0%; in experiment [4] it was 0%; in experiment [5], 0%; in [6], 0%. Also, the “%Inh” value in [7], in experiment [8], in experiment [9], in [10], in [11] and in experiment [12] was 0% each time. The “%Inh” value in experiment [13] is reported as 0%; in [14], 0%; in [15] it was 0%; in [16], 24%; in experiment [17] it was 12%; in [18] it was 3%. In addition, the “%Inh” value is listed as 2% in experiment [19] and 0% in [20].
Take `Fc1ccc(-c2ncn(CCCN3CCOCC3)c2-c2ccccn2)cc1` [SB-211742]: the “%Inh” value in experiment [1] came to 0%; in [2], 50%; in experiment [3] it was 0%; in experiment [4], 0%; in [5], 0%; in experiment [6], 0%. Besides, the “%Inh” value in [7] came to 0%; in experiment [8] it was 0%; in experiment [9], 0%; in [10], 0%; in [11], 9%; in experiment [12], 0%. Further, the “%Inh” value in [13] is recorded as 8%; in experiment [14] it was 0%; in experiment [15], 22%; in [16], 47%; in experiment [17], 0%; in [18], 27%. The figures for the “%Inh” value in experiment [19] and in experiment [20] were 0% and 32%, respectively.
As to `Cc1ccc(NC(=O)c2ccnc(N3CCN(C)CC3)c2)cc1-c1ccc(C(=O)NCC2CC2)cc1` [GW775604], the “%Inh” value in experiment [1], in experiment [2], in experiment [3], in experiment [4], in experiment [5] and in experiment [6] was 0% in each case. Further, the “%Inh” value in experiment [7], in experiment [8], in experiment [9], in experiment [10], in experiment [11] and in experiment [12] was 0% throughout. The “%Inh” value in [13] is 0%; in experiment [14], 4%; in experiment [15], 0%; in experiment [16], 0%; in experiment [17] it was 0%; in [18], 0%. Besides, the “%Inh” value in experiment [19] and in experiment [20] was 0% each time.
For the compound `Cc1cccc(-c2nc(-c3ccc(S(C)(=O)=O)cc3)sc2-c2ccncc2)c1`, the “%Inh” value turned out to be 0% in experiment [1]; 0% in experiment [2]; 0% in experiment [3]; 0% in [4]; 49% in experiment [5]; 20% in [6]. Also, the “%Inh” value in experiment [7] was found to be 1%; in [8], 25%; in [9] it was 10%; in [10] it was 0%; in experiment [11], 25%; in [12], 13%. Also, the “%Inh” value in [13] is 2%; in experiment [14], 12%; in experiment [15], 22%; in [16] it was 2%; in experiment [17], 55%; in [18], 0%. Also, the “%Inh” value in [19] and in experiment [20] was 0% throughout.
